From PubChem BioAssay (NCATS) come the findings set out here.

“And” between values parts separate entries of the source, which are not always exact repeats. Identical values can stand only once. Inconclusive results are not listed. The source made the active and inactive calls. Unless noted, the call rests on the fitted dose curve; in most records, active means well fitted curve in the direction sought with a large enough effect; inconclusive means small, poorly fitted or top-dose-only effect, or another doubt; inactive means no such curve, though single readings can be large; an effect the other way counts as inactive or inconclusive.

Assay [1] is described as follows: qHTS to identify inhibitors of the type 1 interferon - major histocompatibility complex class I in skeletal muscle: primary screen against the NCATS Mechanism Interrogation Plate v5.0 (MIPE) Libary (AID 1347411). Further: nearly all actives have a fitted effect of over 65% in size. A digest of the protocol: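 Immortalized human C25cl48 myoblasts with HiBit knocked into endogenous HLA-B*08:01 were stimulated with 4.0 ng/ml IFN-beta and exposed to compounds (11-point 1:3 titration, top 46 uM final) for 24 hrs at 37 C; HiBiT lytic luminescence measured.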

In assay [2] the target is Protein phosphatase 1D (Homo sapiens) (UniProt O15297). Put plainly: RapidFire Mass Spectrometry qHTS Assay for Modulators of WT P53-Induced Phosphatase 1 (WIP1) (AID 1347424).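 Further: amount of dephosphorylated VEPPL-S-QETFS peptide product formed by WIP1; series mostly up to about 63 µM.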 A digest of the protocol: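 10 nM WIP1 preincubated with compounds 1 hr at room temperature in pH 7.5 Tris buffer with 30 mM MgCl2, 1 mM TCEP; 2 uM VEPPL-pS-QETFS phosphopeptide for 5 min, formic acid quench; dephosphorylated product quantified by RapidFire MS against labelled standard.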
Background: Quantitative high-throughput screening tests each substance at several concentrations.

For assay [3] the target is unchanged. Put plainly: Rhodamine-PBP qHTS Assay for Modulators of WT P53-Induced Phosphatase 1 (WIP1) (AID 1347425). A digest of the protocol:
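Steps: enzyme with Rh-PBP sensor and compounds, room-temperature incubation of 1 hr, baseline read, addition of VEPPL-pS-QETFS (10 uM final), kinetic fluorescence reads at 525/598 nm. Activity equals final minus baseline signal.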

The nature of assay [4]: Primary qHTS for inhibitors of La Crosse Virus (LACV) - induced cell death in SH-SY5Y cells (AID 1508616).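 Further: top concentration of the series differs between compounds; higher means more rescue of cells from virus-induced death.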 A digest of the protocol:
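Luminescent ATP readout (ATPLite 1step, 5 min room temperature) measured rescue from LACV-induced death after 6 days of infection at 0.01 MOI; normalized to infected DMSO wells and uninfected DMSO wells.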

Assay [5] can be described thus: Primary qHTS for small molecule stabilizers of the endoplasmic reticulum resident proteome: Secreted ER Calcium Modulated Protein (SERCaMP) assay (AID 1508630). Summed up: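 GLuc-SERCaMP-expressing SH-SY5Y cells, pretreated 16 h with compound, are challenged with thapsigargin to empty ER calcium stores; after 4 h, coelenterazine is added directly to the medium and luminescence is imaged.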

For assay [6], the target named is Cytochrome P450 3A4 (Homo sapiens) (UniProt P08684). Put plainly: Cytochrome P450 family 3 subfamily A member 4 (CYP3A4) small molecule antagonists: luciferase qHTS assay (AID 1645841; active means well fitted curve in the direction sought with a large enough effect in the repeat runs; an effect the other way counts as inactive or inconclusive; further: nearly all actives have a fitted effect of over 45% in size). Summed up:
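P450-Glo CYP3A4 enzyme with proluciferin substrate preincubated 10 min with compound at room temperature, then NADPH regeneration 1 h. Luciferin detection reagent added for 20 min; luminescence recorded. Ketoconazole positive control.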

Assay [7] concerns the target Cytochrome P450 2C9 (Homo sapiens) (UniProt P11712). Put plainly: Cytochrome P450 family 2 subfamily C member 9 (CYP2C9) small molecule antagonists: luciferase biochemical (cell-free) qHTS assay (AID 1645842; active means well fitted curve in the direction sought with a large enough effect in the repeat runs; an effect the other way counts as inactive or inconclusive; further: nearly all actives have a fitted effect of over 55% in size; further: potency means the concentration at half of the fitted maximal effect). Summed up:
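Luminescence, after 20 min with luciferin detection reagent, reflected CYP2C9 turnover during a 1 h NADPH-driven reaction at 37C. Enzyme-substrate mix contained 0.4% bovine serum albumin and was preincubated with compound 10 min at room temperature.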

A short description of assay [8]: Primary qHTS for inhibitors of nuclear receptor binding SET domain protein 2 (NSD2) in an isogenic RCH-ACV NSD2 p.E1099K mutant (9B) (AID 1645876). Further: nearly all actives have a fitted effect of over 70% in size. Further: potency means the concentration at half of the fitted maximal effect.
For assay [9], the target named is Calcium and integrin-binding protein 1 (Homo sapiens) (UniProt Q99828). Put plainly: Primary qHTS for Identification of Calcium Integrin Binding Protein 1 (CIB1) Competitor (AID 1508620). Further: top concentration of the series differs between compounds. Summed up: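 Fluorescence polarization competition: GST-tagged CIB1 (1 uM final) preincubated with compound 15 min at room temperature, then FITC-labelled alphaIIb peptide (100 nM final) added. After 15 min at room temperature, polarization read at Ex 480/Em 540.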

Assay [10] can be described thus: A High-Content qHTS Against Drug Library for the Identification of Small Molecules that Inhibit DYT1 Early Onset Primary Dystonia-Associated Cell Pathology (AID 1645839; calls by dose curve; further: series mostly up to about 46 µM). Summed up: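 Flp-In T-REx 293 cells with tetracycline-inducible EGFP-delE hTOR1A (WT EGFP-hTOR1A as reference), 800 cells/well; compound added with tetracycline, 48 h at 37 C. Fixed, permeabilized cells imaged; %pathology (punctate TorsinA) primary, cell count counterscreen.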

For assay [11], the target named is Cytochrome P450 2D6 (Homo sapiens) (UniProt P10635). Put plainly: Cytochrome P450 family 2 subfamily D member 6 (CYP2D6) small molecule antagonists: luciferase biochemical (cell-free) qHTS assay (AID 1645840; active means well fitted curve in the direction sought with a large enough effect in the repeat runs; an effect the other way counts as inactive or inconclusive; further: nearly all actives have a fitted effect of over 55% in size; further: potency means the concentration at half of the fitted maximal effect). Summed up:
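P450-Glo luminescent screen: recombinant CYP2D6 enzyme–proluciferin substrate mix preincubated with compound 10 min at room temperature, then NADPH regeneration added for 1 h at room temperature. Detection reagent added for 20 min; luciferin light read as relative luminescence units.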

The nature of assay [12]: Validation qHTS assay for inhibitors of Activation Induced Cytidine Deaminase (AID): UDG Counterscreen signal (AID 1347427). Summed up:
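Counterscreen read of UDG activity (2 U/mL, 4/3x) in the FRET deamination format with AID (1 uM, 4/3x), DJC20/DJC23 substrates (250 nM, 4x), 4 h at room temperature. NaOH stop, fluorescence at 560 ex/665 em.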

The target in assay [13] is Single-stranded DNA cytosine deaminase (Homo sapiens) (UniProt Q9GZX7). Nature of the assay: Validation qHTS assay for inhibitors of Activation Induced Cytidine Deaminase (AID): AID signal (AID 1347429). A digest of the protocol:
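AID and UDG were combined and compounds added at final up to 114 uM, then DJC20/DJC23 FRET substrate was added for 4 hr at room temperature. NaOH was then added for 30 min before fluorescence was read at 540/590 nm.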

Assay [14] addresses Calcium and integrin-binding protein 1 (Homo sapiens) (UniProt Q99828). Put plainly: Validation qHTS for Identification of Calcium Integrin Binding protein 1 (CIB1) Competitor (AID 1508618). A digest of the protocol:
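In this qHTS validation, the LOPAC set (up to 114 uM) was tested for blocking CIB1 binding to a fluorescein-tagged alphaIIb peptide, with FP detection at 480/540 nm.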

The target of assay [15] is Papain (Carica papaya) (UniProt P00784). Put plainly: Primary qHTS assay for inhibitors of the protease papain (AID 1645873).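 Further: papain turnover of Z-FR-AMC read as the AMC fluorescence gain over 10 min; series mostly up to about 50 µM.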
Sequence of Papain (Carica papaya) (P00784 whole entry, looked up): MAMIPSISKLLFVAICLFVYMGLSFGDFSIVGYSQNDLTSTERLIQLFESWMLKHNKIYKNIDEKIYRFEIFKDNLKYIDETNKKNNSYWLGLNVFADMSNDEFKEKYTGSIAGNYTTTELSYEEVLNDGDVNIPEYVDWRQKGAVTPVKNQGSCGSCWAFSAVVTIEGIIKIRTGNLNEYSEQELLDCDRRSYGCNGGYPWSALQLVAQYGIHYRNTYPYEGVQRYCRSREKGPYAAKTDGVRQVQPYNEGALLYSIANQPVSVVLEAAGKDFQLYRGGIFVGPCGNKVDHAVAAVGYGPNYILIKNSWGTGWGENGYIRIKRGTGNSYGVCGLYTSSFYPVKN

Sequence of Protein phosphatase 1D (Homo sapiens) (O15297 whole entry, looked up): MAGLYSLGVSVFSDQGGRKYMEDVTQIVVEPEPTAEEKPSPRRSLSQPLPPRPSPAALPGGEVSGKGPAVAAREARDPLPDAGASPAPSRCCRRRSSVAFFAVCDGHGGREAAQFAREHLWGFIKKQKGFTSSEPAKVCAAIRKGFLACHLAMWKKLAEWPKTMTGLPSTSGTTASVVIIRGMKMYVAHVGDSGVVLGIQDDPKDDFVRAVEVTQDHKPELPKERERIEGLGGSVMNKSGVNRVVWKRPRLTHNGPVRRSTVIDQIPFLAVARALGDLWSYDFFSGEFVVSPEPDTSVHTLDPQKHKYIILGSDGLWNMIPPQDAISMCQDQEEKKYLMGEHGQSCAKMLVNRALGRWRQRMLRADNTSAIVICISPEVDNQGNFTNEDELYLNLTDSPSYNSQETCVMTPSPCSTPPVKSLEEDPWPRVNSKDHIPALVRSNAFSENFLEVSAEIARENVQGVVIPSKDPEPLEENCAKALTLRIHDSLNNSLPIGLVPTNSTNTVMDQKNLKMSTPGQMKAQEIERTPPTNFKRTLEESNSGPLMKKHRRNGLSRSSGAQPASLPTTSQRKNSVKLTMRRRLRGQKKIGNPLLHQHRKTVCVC
Sequence of Cytochrome P450 2D6 (Homo sapiens) (P10635 whole entry, looked up): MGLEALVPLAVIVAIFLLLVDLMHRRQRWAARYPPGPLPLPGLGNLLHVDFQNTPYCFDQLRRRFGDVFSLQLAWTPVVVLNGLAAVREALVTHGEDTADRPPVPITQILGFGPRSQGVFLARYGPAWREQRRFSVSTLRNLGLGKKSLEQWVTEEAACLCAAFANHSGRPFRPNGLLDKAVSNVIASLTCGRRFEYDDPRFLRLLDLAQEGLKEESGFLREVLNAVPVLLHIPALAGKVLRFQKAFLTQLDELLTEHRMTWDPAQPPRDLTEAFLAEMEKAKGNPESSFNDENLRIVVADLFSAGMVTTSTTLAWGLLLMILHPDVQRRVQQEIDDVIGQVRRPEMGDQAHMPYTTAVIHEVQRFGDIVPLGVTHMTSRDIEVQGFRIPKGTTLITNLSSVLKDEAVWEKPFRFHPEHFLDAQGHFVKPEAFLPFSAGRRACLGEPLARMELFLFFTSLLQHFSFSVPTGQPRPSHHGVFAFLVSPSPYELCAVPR
Sequence of Calcium and integrin-binding protein 1 (Homo sapiens) (Q99828 whole entry, looked up): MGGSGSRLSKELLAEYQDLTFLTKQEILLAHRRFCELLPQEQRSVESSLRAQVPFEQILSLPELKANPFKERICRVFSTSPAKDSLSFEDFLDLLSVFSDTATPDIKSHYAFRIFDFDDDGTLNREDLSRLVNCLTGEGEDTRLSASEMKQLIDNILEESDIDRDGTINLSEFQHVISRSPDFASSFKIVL
Sequence of Cytochrome P450 2C9 (Homo sapiens) (P11712 whole entry, looked up): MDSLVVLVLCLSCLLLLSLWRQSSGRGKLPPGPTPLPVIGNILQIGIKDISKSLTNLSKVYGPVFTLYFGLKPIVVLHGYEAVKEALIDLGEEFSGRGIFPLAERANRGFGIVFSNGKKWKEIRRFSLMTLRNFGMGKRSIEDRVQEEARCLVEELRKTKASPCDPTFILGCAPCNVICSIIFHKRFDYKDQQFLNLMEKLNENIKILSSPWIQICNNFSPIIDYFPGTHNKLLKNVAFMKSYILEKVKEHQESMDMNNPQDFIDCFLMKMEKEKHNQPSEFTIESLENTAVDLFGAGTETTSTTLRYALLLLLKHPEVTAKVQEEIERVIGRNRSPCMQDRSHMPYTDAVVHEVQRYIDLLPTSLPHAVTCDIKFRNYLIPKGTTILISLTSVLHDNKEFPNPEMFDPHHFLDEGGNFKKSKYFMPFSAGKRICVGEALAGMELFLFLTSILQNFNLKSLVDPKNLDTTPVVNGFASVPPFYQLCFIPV
Sequence of Single-stranded DNA cytosine deaminase (Homo sapiens) (Q9GZX7 whole entry, looked up): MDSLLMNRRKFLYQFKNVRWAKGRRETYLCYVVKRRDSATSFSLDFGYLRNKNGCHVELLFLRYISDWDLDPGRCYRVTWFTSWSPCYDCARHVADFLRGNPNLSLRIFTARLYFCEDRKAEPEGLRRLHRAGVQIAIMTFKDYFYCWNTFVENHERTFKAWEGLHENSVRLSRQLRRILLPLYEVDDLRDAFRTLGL
Sequence of Cytochrome P450 3A4 (Homo sapiens) (P08684 whole entry, looked up): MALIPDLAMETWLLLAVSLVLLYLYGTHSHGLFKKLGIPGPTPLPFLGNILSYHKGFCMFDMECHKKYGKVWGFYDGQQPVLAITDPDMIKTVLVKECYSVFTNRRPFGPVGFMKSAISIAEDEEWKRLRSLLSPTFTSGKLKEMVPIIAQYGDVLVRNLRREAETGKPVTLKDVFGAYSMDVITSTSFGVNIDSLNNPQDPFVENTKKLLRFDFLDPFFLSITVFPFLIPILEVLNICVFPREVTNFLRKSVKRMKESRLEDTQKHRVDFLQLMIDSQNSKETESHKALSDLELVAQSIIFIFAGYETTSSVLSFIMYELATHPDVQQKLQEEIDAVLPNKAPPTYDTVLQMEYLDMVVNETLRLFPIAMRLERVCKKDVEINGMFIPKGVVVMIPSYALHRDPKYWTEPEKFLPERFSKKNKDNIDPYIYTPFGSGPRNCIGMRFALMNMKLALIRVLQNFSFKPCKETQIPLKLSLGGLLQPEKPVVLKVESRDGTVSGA

On to `CCCS(=O)c1ccc2nc(NC(=O)OC)[nH]c2c1` (stereo not given), for which the Potency entry in assay [1], in [2], in assay [4], in assay [5] and in [7] was “inactive” throughout. In addition, the outcome in [3] and in assay [6] was inactive. Also, the Potency in [8] was 4.22 µM (active) and 8.17 µM (active).

As for `O=C(NC(Cc1cc(=O)[nH]c2ccccc12)C(=O)O)c1ccc(Cl)cc1` (stereo not given), the Potency entry in assay [1], in assay [2], in assay [4], in [9], in [5] and in assay [10] was “inactive” each time. The Potency entry in assay [11], in [7] and in assay [8] was “inactive” throughout. The compound was called inactive in assay [3].

As for `COc1c2occc2cc2ccc(=O)oc12`, the Potency result in [1], in assay [2], in [4], in [9] and in assay [10] was “inactive” throughout. In addition, the compound was classed as inactive in assay [3]. Moreover, the Potency in assay [7] was 3.89 µM (active).

For `Cc1ccc(S(=O)(=O)NC(=O)NN2CC3CCCC3C2)cc1` (stereo not given), the Potency result in assay [1], in assay [2], in assay [4], in [9], in assay [10] and in [11] was “inactive” in each case. In addition, the Potency result in [7] and in assay [8] was “inactive” throughout. Also, the outcome in assay [3] was inactive.

Consider `O=C(c1ccccc1)c1ccc2n1CCC2C(=O)O` (stereo not given), for which the Potency result in assay [1], in assay [2], in assay [12], in assay [4], in assay [5] and in assay [10] was “inactive” in each case. The Potency entry in assay [7], in [15] and in [8] was “inactive” in each case. In addition, the compound was called inactive in [3], in assay [13] and in assay [14].

Consider `c1cnc2cc3c(cc2n1)C1CNCC3C1`, for which the Potency entry in assay [1], in assay [2], in assay [4], in assay [9], in [5] and in assay [10] was “inactive” in each case. Also, the Potency result in [11], in assay [7], in [15] and in assay [8] was “inactive” throughout. In addition, the outcome in assay [3] and in assay [14] was inactive.

With `Nc1cc(C(Cl)=C(Cl)Cl)c(S(N)(=O)=O)cc1S(N)(=O)=O`, the Potency entry in assay [1], in assay [2], in [4], in assay [9], in [5] and in [10] was “inactive” each time. Moreover, the Potency result in assay [11] and in [8] was “inactive” throughout. Further, the compound was called inactive in assay [3].

On to `CC(C)Oc1ccc2c(=O)c(-c3ccccc3)coc2c1`, for which the Potency entry in assay [1], in [2], in assay [4], in assay [9], in [5] and in assay [10] was “inactive” in each case. Further, the Potency entry in [11] and in assay [8] was “inactive” in each case. The call in [3] was inactive. The Potency in assay [7] was 13.8 µM (active) and 21.9 µM (active).

Turning to `CCc1nc(N)nc(N)c1-c1ccc(Cl)cc1`, the Potency result in [1], in assay [2], in assay [4], in assay [9], in assay [5] and in [10] was “inactive” throughout. For the same compound, in [7], the Potency result is “inactive”. Also, the compound was called inactive in assay [3]. Further, the Potency was 12.3 µM (active) in [11]; 2.37 µM (active) and 2.95 µM (active) in assay [8].

For `Nc1ccc(S(N)(=O)=O)cc1`, the Potency entry in assay [1], in assay [2], in assay [4], in assay [9], in [5] and in assay [10] was “inactive” throughout. For the same compound, the Potency entry in assay [8] was “inactive”. Further, the compound was classed as inactive in assay [3].
